Data from PubChem BioAssay (NCATS).
Results filed as inconclusive are left out. Active and inactive are the calls of the source. The call rests on the fitted dose curve.

Experiments:
[1] = Primary qHTS for inhibitors of SARS-S pseudo-typed particle cell entry (AID 1479145); further: nearly all actives have a fitted effect of over 45% in size
[2] = Primary qHTS for Huh7 cytotoxicity: counterscreen for inhibitors of MERS-S pseudotyped particle cell entry (AID 1479147)
[3] = Primary qHTS for inhibitors of MERS-S pseudo-typed particle cell entry (AID 1479149); further: nearly all actives have a fitted effect of over 60% in size
[4] = Primary qHTS for Vero E6 cytotoxicity: counterscreen for inhibitors of SARS-S pseudo-typed particle cell entry (AID 1479150)

Measured: Potency

O=C(O)CNC(=O)CNC(=O)CNC(=O)CSC(=O)c1ccccc1
inactive: all assays above

CC(=O)N[C@@H](CCC(N)=O)C(=O)O
inactive: all assays above

COC(=O)c1ccc2c(C(=Nc3ccc(N(C)C(=O)CN4CCN(C)CC4)cc3)c3ccccc3)c(O)[nH]c2c1
inactive: all assays above

CN(C(=O)C(Cl)Cl)c1ccc(OC(=O)c2ccco2)cc1
inactive: all assays above

Cn1c(NCCN(CCO)CCCc2ccc([N+](=O)[O-])cc2)cc(=O)n(C)c1=O
inactive: all assays above

COc1ccccc1O
inactive: all assays above

O=C(O)CC(O)C(=O)O (stereo not given)
inactive: all assays above

N[C@H]1C(O)O[C@H](CO)[C@@H](O)[C@@H]1O (stereo not given in full)
inactive: all assays above

c1ccc2[nH]ccc2c1
inactive: all assays above

S=c1[nH]c2ccccc2s1
inactive: all assays above

CCCCCCCCCCC(CO)CCCCCCCC (stereo not given)
inactive: all assays above

CN(C)CC/C=C1/c2ccccc2COc2ccc(CC(=O)O)cc21
inactive: all assays above

COc1c(N2CCNC(C)C2)c(F)cc2c(=O)c(C(=O)O)cn(C3CC3)c12 (stereo not given)
inactive: all assays above

CC(C)C[C@H](NC(=O)[C@@H](O)[C@H](N)Cc1ccccc1)C(=O)O
inactive: all assays above

CCc1c(C)[nH]c2c1C(=O)C(CN1CCOCC1)CC2 (stereo not given)
inactive: all assays above

O=C(O)c1ccccn1
inactive: all assays above

CCC(C)(Oc1ccc(C2(c3ccc(OC(C)(CC)C(=O)O)cc3)CCCCC2)cc1)C(=O)O (stereo not given)
inactive: all assays above

CC1=NN(c2ccccc2)C(=O)C1
inactive: all assays above

COc1ccc2cc(CCC(C)=O)ccc2c1
inactive: all assays above

[O-][n+]1cccc(/C(Cl)=N/OC[C@@H](O)CN2CCCCC2)c1
inactive: all assays above

NC(CO)C(=O)NNCc1ccc(O)c(O)c1O (stereo not given)
inactive: all assays above

CC(=O)Oc1ccccc1C(=O)O
inactive: all assays above

CCCCC(CC)COC(=O)c1ccc(N(C)C)cc1 (stereo not given)
inactive: all assays above

CCOc1cc(NC(C)=O)ccc1C(=O)OC
inactive: all assays above

CN1CCN(c2c(F)cc3c(=O)c(C(=O)O)cn4c3c2OCN4C)CC1
inactive: all assays above

O=C1NS(=O)(=O)c2ccccc21
inactive: all assays above

CC(C[N+](C)(C)C)OC(N)=O (stereo not given)
inactive: all assays above

O=C(Nc1cccc(C2=NCCN2)c1)Nc1cccc(C2=NCCN2)c1
inactive: all assays above

Nc1nc2c(ncn2CCC(CO)CO)c(=O)[nH]1
inactive: all assays above

CCCCCCCCCCCCCC(=O)OC(C)C
inactive: all assays above

CCCCC(CC)COC(=O)/C=C/c1ccc(OC)cc1 (stereo not given)
inactive: all assays above

CNCc1ccc(-c2[nH]c3cc(F)cc4c3c2CCNC4=O)cc1
inactive: all assays above

COc1ncnc(NS(=O)(=O)c2ccc(N)cc2)c1OC
inactive: all assays above

CS(=O)(=O)c1ccc(C(=O)Nc2ccc(Cl)c(-c3ccccn3)c2)c(Cl)c1
inactive: all assays above

CC[N+](C)(CC)CCOC(=O)C(O)(c1ccccc1)C1CCCCC1 (stereo not given)
inactive: all assays above
